Experimental data as given in PubChem BioAssay (Tox21).
“And” between values parts separate entries of the source, which are not always exact repeats. Identical values can stand only once. Records with an inconclusive call do not appear. Some structures have more than one record in an assay (separate samples or runs), and their calls can disagree. The source made the active and inactive calls. Unless noted, calls follow the shape of the dose curve; as a rule, active = well fitted curve in the direction sought with a large enough effect in the repeat runs; inconclusive = weak or mixed curves; inactive = no such curve, though single readings can be large; an effect the other way counts as inactive or inconclusive.

Columns and labels:
[1] = qHTS assay to identify small molecule agonists of the peroxisome proliferator-activated receptor delta (PPARd) signaling pathway - cell viability counter screen (AID 743211); also: nearly all actives have a fitted effect of over 55% in size; also: potency is read from the fitted curve at half-maximal effect
Method in brief: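 PPARd-bla HEK293H cells (3000/well) were pre-incubated 5 h at 37 C, then exposed to compound for 17 h at 37 C. After 2 h with LiveBLAzer substrate, CellTiter-Glo was added to the same wells; luminescence read after 30 min at room temperature.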

[2] = qHTS assay to identify small molecule antagonists of the peroxisome proliferator-activated receptor delta (PPARd) signaling pathway - cell viability counter screen (AID 743213); also: nearly all actives have a fitted effect of over 50% in size; also: potency is read from the fitted curve at half-maximal effect
Method in brief: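 Cytotoxicity counter screen: CellTiter-Glo luminescence read 30 min after addition, in the same wells as the reporter assay. There, PPARd UAS-bla HEK293H cells (3000/well) were treated 17 h at 37 C with compound and 300 nM L165041.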

[3] = qHTS assay to identify small molecule agonists of the farnesoid-X-receptor (FXR) signaling pathway - cell viability counter screen (AID 743218); also: nearly all actives have a fitted effect of over 45% in size; also: potency is read from the fitted curve at half-maximal effect
Method in brief: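 After 16 h at 37 C with test compounds, FXR-bla HEK 293T cells were given LiveBLAzer B/G substrate for 2 h at RT and then CellTiter-Glo; luminescence was taken after 30 min.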

[4] = qHTS assay to identify small molecule antagonists of the farnesoid-X-receptor (FXR) signaling pathway - cell viability counter screen (AID 743221; active = well fitted cell-killing curve with a large enough effect in the repeat runs, not every such curve was filed as active; also: nearly all actives have a fitted effect of over 50% in size; also: potency is read from the fitted curve at half-maximal effect)
Method in brief: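 GeneBLAzer FXR-UAS-bla HEK 293T cells, compound plus chenodeoxycholic acid (50 uM final), 16 h at 37 C. CellTiter-Glo added to the same wells after the beta-lactamase read; luminescence read after 30 min at room temperature as viability.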

[5] = molecular target: Vitamin D3 receptor (Homo sapiens) (UniProt P11473); assay: qHTS assay to identify small molecule agonists of the vitamin D receptor (VDR) signaling pathway (AID 743222; calls by dose curve)
Chain of Vitamin D3 receptor (Homo sapiens) (P11473 whole entry, looked up): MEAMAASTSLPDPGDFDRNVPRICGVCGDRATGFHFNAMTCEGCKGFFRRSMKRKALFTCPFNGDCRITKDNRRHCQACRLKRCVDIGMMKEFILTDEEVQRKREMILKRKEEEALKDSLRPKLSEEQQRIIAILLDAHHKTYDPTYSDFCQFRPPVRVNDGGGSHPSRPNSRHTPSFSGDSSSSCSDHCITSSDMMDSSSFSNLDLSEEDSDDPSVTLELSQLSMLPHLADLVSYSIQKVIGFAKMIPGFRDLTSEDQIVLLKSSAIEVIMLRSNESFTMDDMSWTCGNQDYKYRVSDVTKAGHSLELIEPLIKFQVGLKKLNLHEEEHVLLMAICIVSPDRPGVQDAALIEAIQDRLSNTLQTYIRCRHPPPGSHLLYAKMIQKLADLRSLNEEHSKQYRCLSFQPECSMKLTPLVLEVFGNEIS
Method in brief: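 VDR-bla cells were seeded, left 4 h, treated with compounds in DMSO for 16 h, incubated 2 h at RT with B/G FRET substrate, and read for fluorescence.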

[6] = molecular target: Bile acid receptor (Homo sapiens) (UniProt Q96RI1); assay: qHTS assay to identify small molecule antagonists of the farnesoid-X-receptor (FXR) signaling pathway (AID 743217; active = well fitted inhibition curve with a large enough effect in the signal ratio in the repeat runs, not every such curve was filed as active; the % refers to the signal ratio)
Chain of Bile acid receptor (Homo sapiens) (Q96RI1 whole entry, looked up): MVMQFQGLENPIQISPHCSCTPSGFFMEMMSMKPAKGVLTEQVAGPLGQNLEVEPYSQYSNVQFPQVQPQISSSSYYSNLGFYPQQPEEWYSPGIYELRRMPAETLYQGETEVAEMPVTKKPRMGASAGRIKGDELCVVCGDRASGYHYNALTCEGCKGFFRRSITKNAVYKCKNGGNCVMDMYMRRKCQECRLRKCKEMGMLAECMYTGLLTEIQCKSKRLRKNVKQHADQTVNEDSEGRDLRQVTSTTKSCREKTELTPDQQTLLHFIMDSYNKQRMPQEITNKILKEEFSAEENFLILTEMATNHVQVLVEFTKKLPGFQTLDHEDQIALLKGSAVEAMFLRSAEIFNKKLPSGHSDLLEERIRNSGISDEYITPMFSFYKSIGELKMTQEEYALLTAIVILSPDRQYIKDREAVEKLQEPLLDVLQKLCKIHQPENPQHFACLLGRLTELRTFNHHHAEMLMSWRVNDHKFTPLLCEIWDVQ
Method in brief: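 In this cell-based antagonist screen, inhibition of CDCA-driven (50 uM final) UAS-beta-lactamase expression in HEK 293T cells was measured by FRET fluorescence following 16 h compound exposure at 37 °C.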

[7] = molecular target: Bile acid receptor (Homo sapiens) (UniProt Q96RI1); assay: qHTS assay to identify small molecule agonists of the farnesoid-X-receptor (FXR) signaling pathway (AID 743220; active = well fitted activation curve with a large enough effect in the signal ratio in the repeat runs, not every such curve was filed as active; the % refers to the signal ratio)
Method in brief: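 Beta-lactamase reporter under UAS control in GeneBLAzer FXR HEK 293T cells (5000/well) measured with LiveBLAzer FRET substrate after 2 h at room temperature. Compound exposure lasted 16 h at 37C.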

[8] = molecular target: Vitamin D3 receptor (Homo sapiens) (UniProt P11473); assay: qHTS assay to identify small molecule antagonists of the vitamin D receptor (VDR) signaling pathway (AID 743223; active = well fitted inhibition curve with a large enough effect in the signal ratio in the repeat runs, not every such curve was filed as active; the % refers to the signal ratio)
Method in brief: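 VDR-bla cells were treated with compound plus 3 nM final 1alpha,25-dihydroxyvitamin D3 for 16 h at 37C. Beta-lactamase reporter read by B/G FRET substrate fluorescence after 2 h at room temperature. qHTS format.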

[9] = molecular target: Peroxisome proliferator-activated receptor delta (Homo sapiens) (UniProt Q03181); assay: qHTS assay to identify small molecule agonists of the peroxisome proliferator-activated receptor delta (PPARd) signaling pathway (AID 743212; calls by dose curve)
Chain of Peroxisome proliferator-activated receptor delta (Homo sapiens) (Q03181 whole entry, looked up): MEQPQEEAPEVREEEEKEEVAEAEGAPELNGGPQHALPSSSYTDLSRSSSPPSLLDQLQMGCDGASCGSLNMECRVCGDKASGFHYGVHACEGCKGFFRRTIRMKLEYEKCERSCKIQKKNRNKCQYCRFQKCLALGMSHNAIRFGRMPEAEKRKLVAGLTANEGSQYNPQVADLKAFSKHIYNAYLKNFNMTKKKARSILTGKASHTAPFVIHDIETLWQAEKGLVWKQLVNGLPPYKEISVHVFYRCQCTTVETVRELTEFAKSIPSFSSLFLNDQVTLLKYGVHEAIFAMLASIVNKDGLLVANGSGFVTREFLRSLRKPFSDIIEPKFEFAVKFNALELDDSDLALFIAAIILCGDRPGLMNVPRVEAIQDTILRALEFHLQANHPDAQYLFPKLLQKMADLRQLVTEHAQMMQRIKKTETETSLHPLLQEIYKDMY
Method in brief: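 GeneBLAzer UAS-bla HEK293H cells carrying a PPARδ construct were exposed to compounds at 37 °C. Beta-lactamase activity was read by FRET fluorescence after 2 h at room temperature with LiveBLAzer B/G substrate.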

[10] = molecular target: Peroxisome proliferator-activated receptor delta (Homo sapiens) (UniProt Q03181); assay: qHTS assay to identify small molecule antagonists of the peroxisome proliferator-activated receptor delta (PPARd) signaling pathway (AID 743215; active = well fitted inhibition curve with a large enough effect in the signal ratio in the repeat runs, not every such curve was filed as active; the % refers to the signal ratio;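 also: cells stimulated with agonist L165041 at 300 nM final during compound exposure; series mostly up to about 62 µM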)
Method in brief: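 With L165041 present at 300 nM final, compounds were incubated 17 h at 37 C on PPARd UAS-bla HEK293H cells. A FRET-based beta-lactamase substrate was then applied for 2 h at room temperature and fluorescence intensity recorded.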

Measured: Potency

CC/C(=N\OC/C=C/Cl)C1=C(O)CC(C2CCOCC2)CC1=O (stereo not drawn)
inactive: [1] | [2] | [3] | [4] | [5]

Clc1cc(C(Cl)(Cl)Cl)cnc1Cl
not listed: [9] | [10]
inactive: all other assays above

CN(N=O)c1ccc([N+](=O)[O-])cc1
inactive: [1] | [2] | [6] | [7] | [4] | [5]

CCOC(=O)C(Cl)C(C)=O (stereo not drawn)
inactive: [1] | [2] | [4] | [5]

O=NN1CCCCCC1
not listed: [9] | [10]
inactive: all other assays above

CN1C[C@H](CNC(=O)OCc2ccccc2)C[C@@H]2c3cccc4c3c(cn4C)C[C@H]21
active: [1] 26.6 µM | [2] 13.3 µM | [3] 13.3 µM

O=[Se]=O
not listed: [3] | [9] | [10]
inactive: all other assays above

CO/N=C(/C(=O)OC)c1ccccc1COc1ccccc1C
inactive: [1] | [2] | [3] | [7] | [5] | [8]

C=COC(C)=O
inactive: [1] | [2] | [3] | [4] | [5]

O=C(N[C@H](c1ccccc1)[C@@H]1CN2CCC1CC2)c1c(Cl)ccc(C(F)(F)F)c1Cl
active: [1] 78.8 µM | [3] 70.2 µM
inactive: [2] | [7] | [5]

BrCC(Br)C1CCC(Br)C(Br)C1 (stereo not drawn)
inactive: [1] | [3] | [4]

COc1cc(Cl)c(OC)cc1Cl
inactive: [1] | [2] | [3] | [5]

COCC(C)N(C(=O)CCl)c1c(C)csc1C (stereo not drawn)
inactive: [1] | [6] | [3] | [7] | [4]

C=CC[C@]1(O)CC[C@H]2[C@@H]3CCC4=CC(=O)CCC4=C3C=C[C@@]21C
inactive: [1] | [2] | [3] | [4]

COC(C)(C)CCC[C@H](C)C/C=C/C(C)=C/C(=O)OC(C)C
active: [1] 38.9 µM
inactive: [2] | [4]

CC(=O)C(C)(C)C
inactive: [1] | [2] | [3] | [4]

O=C(O)C(F)(F)C(F)(F)C(F)(F)C(F)(F)C(F)(F)C(F)(F)C(F)(F)C(F)(F)C(F)(F)C(F)(F)F
not listed: [8] | [9] | [10]
inactive: all other assays above

O=C(CCl)c1ccc(Cl)cc1Cl
active: [1] 18.8 µM
inactive: [6]
inactive and 29.8 µM (active): [2] | [4]

BrCCCCBr
inactive: [1] | [3] | [4]

CCCCCC[N+](=O)[O-]
inactive: [1] | [2] | [6] | [7] | [4] | [5]

C=CC(=O)OC
inactive: [1] | [2] | [6] | [3] | [7] | [5]

C=CC(=O)OCC(C)O (stereo not drawn)
inactive: [1] | [6] | [7] | [4] | [5]

C/C=C/C=O
inactive: [1] | [2] | [3] | [4] | [5]

ClCC(Br)CBr (stereo not drawn)
inactive: [1] | [2] | [3] | [4] | [5]

Cl/C=C\C[N+]12CN3CN(CN(C3)C1)C2
not listed: [8] | [9] | [10]
inactive: all other assays above

NS(=O)(=O)C(F)(F)C(F)(F)C(F)(F)C(F)(F)C(F)(F)C(F)(F)C(F)(F)C(F)(F)F
inactive: [2]
active: [3] 54.9 µM | [4] 27.5 µM

Cc1ccc(-c2c(Cl)nc(C#N)n2S(=O)(=O)N(C)C)cc1
inactive: [3] | [4] | [5]

C/C(=C\c1ccccc1)[N+](=O)[O-]
active: [1] 19.5 µM | [3] 13.8 µM | [4] 43.6 µM

c1cc2ccc3cccc4ccc(c1)c2c34
inactive: [4]

O=S1OC[C@@H]2[C@H](CO1)[C@]1(Cl)C(Cl)=C(Cl)[C@@]2(Cl)C1(Cl)Cl (stereo partly drawn)
inactive: [2] | [6] | [4] | [5]

O=[N+]([O-])c1ccc(F)c([N+](=O)[O-])c1
inactive: [9] | [6] | [7] | [5] | [8]

CO/C=C(/C(=O)OC)c1ccccc1COc1cccc(C(F)(F)F)n1
inactive: [2] | [3] | [7] | [4] | [5]

O=C1C(=O)c2cccc3cccc1c23
inactive: [9] | [2] | [10] | [3] | [4]

O=C1c2ccccc2C(=O)C1C(=O)C(c1ccccc1)c1ccccc1
inactive: [2] | [4]

O=C(OC1CCCCC1)c1ccccc1C(=O)OC1CCCCC1
inactive: [3] | [4] | [8]
active: [1] 46 µM

CC(c1ccc(O)cc1)(c1ccc(O)cc1)c1ccc(O)cc1
inactive: [2] | [4] | [5]

Clc1ccc(C(OCCN2CCCCC2)c2ccccc2)cc1 (stereo not drawn)
inactive: [4] | [5]
